NOMO-1 viab – STK33 inhibitor candidate reducing NOMO-1 cell viability. NOMO-1 AML viability, CellTiter-Glo luminescence, 72 h. inhibition, % (test concentration not listed). actives 7.5% (n = 37,000); in the data active = inhibition above about 80%; inconclusive = no clear call, values can overlap the other calls
PD-1 reversal – activators reversing PD-1 mediated T-cell inhibition | primary human CD4 T cells, PD-L1 beads, CellTiter-Glo 96 h | AID 2316 | activation, % (test concentration not listed) | 29,000 tested, under 10 active; call rule not given here
ROS inducer – cancer cell ROS induction | U2OS ROS induction, H2DCF-DA fluorescence | ROS induction (% of piperlongumine), % at 10 µM | actives 2% (n = 46,000); in the data active = ROS induction above about 79%, passing the limit was not always enough; inconclusive = no clear call, values can overlap the other calls
Of the large screens only hits and unclear results are named; the others gave an inactive call. This is one part of a sample in which hits are shown more often than they occur.

Cc1cc(C)c(OCC(=O)Nc2cc(-c3nc4ncccc4o3)ccc2C)c(Cl)c1	none (no result: NOMO-1 viab, PD-1 reversal)
Cc1nc(S(=O)(=O)NCCNc2ccc(-c3ccc(F)cc3)nn2)cn1C	none (no result: NOMO-1 viab, PD-1 reversal)
C[C@@H]1CN([C@@H](C)CO)C(=O)Cc2cc(NC(=O)Nc3ccccc3)ccc2O[C@@H]1CN(C)Cc1ccc(Oc2ccccc2)cc1	none
Cc1cc2c(cc1S(=O)(=O)NCC1CCCO1)OCC(=O)N2 (centres undefined)	none (no result: NOMO-1 viab, PD-1 reversal)
O=C1CC(c2ccccc2Cl)Cc2c1cnn2-c1nc2ccccc2s1 (centres undefined)	none (no result: NOMO-1 viab, PD-1 reversal)
O=C(C1c2ccccc2Oc2ccccc21)N1CCCc2ccccc21	none
C[C@@H]1CN([C@H](C)CO)C(=O)Cc2cc(NC(=O)Nc3ccc4c(c3)OCO4)ccc2O[C@@H]1CN(C)Cc1ccc(Oc2ccccc2)cc1	NOMO-1 viab 119
CCOC(=O)c1cnc(S/C=C/C(=O)c2ccc(Cl)cc2)nc1N	NOMO-1 viab 116.7
C[N+]12CCCCC1C(CN1C(=O)c3ccccc3C1=O)CCC2 (centres undefined)	none
C[C@H](CO)N1C[C@H](C)[C@@H](CN(C)Cc2ccc(C(F)(F)F)cc2)Oc2ccc(NC(=O)Nc3ccccc3)cc2C1=O	none (no result: PD-1 reversal)
Cc1ccc(N(c2ccc(C)cc2)c2cccnc2)cc1	none (no result: NOMO-1 viab, PD-1 reversal)
C[C@@H]1CN([C@@H](C)CO)C(=O)c2cc(NC(=O)Nc3ccc(F)cc3)ccc2O[C@@H]1CN(C)C(=O)Nc1cccc2ccccc12	none (no result: PD-1 reversal)
O=C(CN1C(=O)N(c2ccc(Cl)cc2)S(=O)(=O)c2ccccc21)N1CCCc2ccccc21	none (no result: NOMO-1 viab, PD-1 reversal)
O=C(NC(=O)c1c(Cl)cccc1Cl)Nc1nc2cc(F)ccc2s1	none (no result: NOMO-1 viab, PD-1 reversal)
Cc1c(-n2c(/C=C\c3ccc([N+](=O)[O-])o3)nc3ccccc3c2=O)c(=O)n(-c2ccccc2)n1C	NOMO-1 viab 114.6 (no result: PD-1 reversal, ROS inducer)
Oc1cc2c(c(Cl)c1O)CCNC[C@@H]2c1ccccc1	NOMO-1 viab 111 (no result: PD-1 reversal)
C[C@@H]1CN([C@H](C)CO)C(=O)Cc2cc(NC(=O)Nc3ccc4c(c3)OCO4)ccc2O[C@H]1CN(C)Cc1ccc(Oc2ccccc2)cc1	NOMO-1 viab 117 (no result: PD-1 reversal)
C[C@@H]1CN([C@@H](C)CO)C(=O)c2cccc(NC(=O)c3ccc(-c4nccs4)cc3)c2O[C@@H]1CN(C)Cc1ccc(-c2ccccc2)cc1	none
Cc1cc(N)n(-c2ncnc3sc4c(c23)CCCC4)n1	none (no result: NOMO-1 viab, PD-1 reversal)
Cc1ccc2c(C)c(C(=O)Nc3sc4c(c3C(=O)NCC3CCCO3)CCCC4)oc2c1 (centres undefined)	NOMO-1 viab 114 (no result: PD-1 reversal, ROS inducer)
C[C@@H]1CN([C@@H](C)CO)C(=O)Cc2cc(NS(=O)(=O)c3ccccc3)ccc2O[C@@H]1CN(C)Cc1ccc(Oc2ccccc2)cc1	none (no result: PD-1 reversal)
CCOc1ccccc1C(=O)NCCc1cn2ccc(C)cc2n1	none (no result: NOMO-1 viab, PD-1 reversal)
C[C@@H]1CN([C@H](C)CO)C(=O)c2cc(NC(=O)Nc3ccc(C(F)(F)F)cc3)ccc2O[C@H]1CN(C)S(=O)(=O)c1cccs1	none
COC(=O)c1cc2oc3ccccc3c2n1Cc1nc(-c2ccccc2)oc1C	none (no result: NOMO-1 viab, PD-1 reversal)
Nc1cc2ncnc(Nc3cccc(Br)c3)c2cc1N	none
CCN(CC)c1c(C#N)c(SCC(=O)c2cccs2)cc2c1CCCC2	ROS inducer 92
O=C1CSc2ccc(C(=O)NCC3COc4ccccc4O3)cc2N1 (centres undefined)	none (no result: NOMO-1 viab, PD-1 reversal)
COc1ccc(-n2cc(-c3ccccc3)c3c(N4CCCCC4)ncnc32)cc1	ROS inducer 116 (no result: NOMO-1 viab, PD-1 reversal)
CCN1C(=O)CCS(=O)(=O)c2ccccc21	none (no result: NOMO-1 viab, PD-1 reversal)
O=C(CCC1CCCCC1)Nc1ccc(S(=O)(=O)Nc2ncccn2)cc1	none (no result: NOMO-1 viab, PD-1 reversal)
C[C@H]1CN([C@@H](C)CO)C(=O)c2cc(NC(=O)Cc3cn(C)c4ccccc34)ccc2O[C@@H]1CN(C)C(=O)Nc1cccc2ccccc12	none
COc1ccc(OC)c(C2N=C(Nc3nc4ccccc4s3)NC3=C2C(=O)CC(C)(C)C3)c1 (centres undefined)	NOMO-1 viab 115.2 (no result: PD-1 reversal, ROS inducer)
C[C@@H]1C[C@@H](O)C2[C@@](C)(CO)CCC[C@]2(C)[C@@]1(O)CCc1ccoc1 (some centres undefined)	none
COc1ccc(CN(C)C[C@@H]2Oc3ccc(NC(=O)Nc4ccc(C(F)(F)F)cc4)cc3CC(=O)N([C@H](C)CO)C[C@@H]2C)cc1	NOMO-1 viab 118.3
N#CN=C(N)c1sc2nc3c(cc2c1N)CCCCC3	none
CCOC(=O)c1sc2ncn(CC(=O)Nc3ccccc3Cl)c(=O)c2c1C	none (no result: PD-1 reversal, ROS inducer)
C[C@@H]1CN([C@@H](C)CO)C(=O)c2cccc(NC(=O)c3cnccn3)c2O[C@@H]1CN(C)Cc1ccc(Cl)c(Cl)c1	none (no result: PD-1 reversal)
C[C@@H]1CN([C@H](C)CO)C(=O)c2cccc(NC(=O)Nc3ccc(F)cc3)c2O[C@@H]1CN(C)Cc1ccc(-c2ccccc2)cc1	NOMO-1 viab 82.1
C[C@H]1CN([C@@H](C)CO)C(=O)c2cc(NC(=O)C3CC3)ccc2O[C@H]1CN(C)Cc1ccc(C(=O)Nc2ccccc2N)cc1	NOMO-1 viab 105.7
O=C1O[C@H](c2ccccc2)[C@H](c2ccccc2)N2[C@H]1[C@@H](C(=O)N1CCCCCCC1)[C@]1(C(=O)Nc3ccc(C#CC4(O)CCCCCC4)cc31)[C@H]2c1ccccc1OCCO	none (no result: NOMO-1 viab, PD-1 reversal)
C[C@@H]1CN([C@H](C)CO)C(=O)Cc2cc(NS(=O)(=O)c3ccc(Cl)cc3)ccc2O[C@H]1CN(C)Cc1ccc(Cl)c(Cl)c1	NOMO-1 viab 104.6
C=CCNC(=O)[C@H]1[C@@H]2C(=O)O[C@@H](c3ccccc3)[C@@H](c3ccccc3)N2[C@@H](c2ccc(OCCO)cc2)[C@]12C(=O)N(C(=O)OCCOC)c1ccc(C#CCC(C(=O)OC)C(=O)OC)cc12	ROS inducer 157 (no result: NOMO-1 viab, PD-1 reversal)
CCOC(=O)C(C#N)C(c1cccnc1)c1[nH]c(C)nc1O (centres undefined)	none
COc1ccc(OC)c(C(=O)CC2(O)C(=O)Nc3ccccc32)c1 (centres undefined)	none (no result: NOMO-1 viab, PD-1 reversal)
C[C@H]1CN([C@@H](C)CO)C(=O)c2cccc(NC(=O)Nc3ccc(C(F)(F)F)cc3)c2O[C@H]1CN(C)S(=O)(=O)c1cccs1	NOMO-1 viab 91
CN1CCc2c(-c3cccs3)nc(OCc3ccccc3Br)c(C#N)c2C1	NOMO-1 viab 97.4, ROS inducer 168.2
Cc1ccnc(NS(=O)(=O)c2ccc(NC(=O)c3ccccc3Br)cc2)n1	none (no result: NOMO-1 viab, PD-1 reversal)
O=C(CCC1Nc2c3ccccc3nc(=S)n2C1=O)N1CCN(c2ccccc2)CC1 (centres undefined)	none (no result: NOMO-1 viab, PD-1 reversal)
CCOC(=O)c1cnc(SCC(=O)Nc2ccc(F)c(F)c2F)nc1N	none
Cc1ccc(CNCc2c(C(=O)O)c(C)n(Cc3ccccc3)c2C)cc1	none (no result: NOMO-1 viab, PD-1 reversal)
Cc1ccc(OC(=O)c2c(-c3ccccc3)nnc3ccccc23)cc1	none (no result: NOMO-1 viab, PD-1 reversal)
C[C@@H]1CN([C@@H](C)CO)C(=O)c2cccc(NC(=O)c3cnccn3)c2O[C@@H]1CN(C)Cc1ccc(C(=O)Nc2ccccc2N)cc1	NOMO-1 viab 128.7
C[C@H](CO)N1C[C@H](C)[C@@H](CN(C)S(=O)(=O)c2cccs2)Oc2ccc(NC(=O)Nc3ccc(C(F)(F)F)cc3)cc2C1=O	NOMO-1 viab 92
C[C@H]1CN([C@@H](C)CO)C(=O)c2cccc(NC(=O)NC3CCCCC3)c2O[C@H]1CN(C)Cc1ccc(C(=O)O)cc1	none

Assay outcomes: PubChem BioAssay, Broad Institute
